This is a sample that favours compounds with a hit; in the whole collection about 0.98% have one here.
cardiac RTF act: cardiac RTF calcium sensitization. P19429+P45379. IANBD-labeled TnC RTF fluorescence at EC20 calcium; 0% EC20 calcium, 100% full calcium. activation, % at 7.2 µM. hit rate 0.24% among 340,000;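 active = activation above the mean over all tested compounds plus 3 SD, cut at about 30% in these data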;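 also: rise in fluorescence read as greater calcium sensitivity of cardiac thin filaments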
eLon inh: E. coli protease La inhibition | inhibition, % at 7.94 µM | hit rate 0.42% among 360,000 | purified E. coli Lon protease, fluorescence polarization | P0A9M0; in the data active = inhibition above about 13%, passing the limit was not always enough;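 also: 0% = enzyme with probe and DMSO and 100% = no enzyme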
Keap1 Nrf2 FP: disrupts human Keap1 binding to Nrf2 peptide. Q14145. Keap1 Kelch-Nrf2 peptide fluorescence polarization, 1536-well. inhibition, % at 9.4 µM. hit rate 0.15% among 340,000. AID 504523; in the data active = inhibition above about 12%;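 also: human Keap1 Kelch domain with fluorescein labeled Nrf2 9mer peptide probe; 0% = neutral control wells and 100% = peptide positive control; higher means more block of Keap1 binding to Nrf2 peptide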
C-LANA FP: KSHV C-LANA DNA binding inhibition | inhibition, % at 9 µM | hit rate 0.078% among 340,000 | MBP-C-LANA/FAM-LBS DNA binding, fluorescence polarization;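 active = highest replicate inhibition at or above 60% at 9 µM, even if other replicates fall short; inactive = all replicates below 60% inhibition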;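 also: 0% = neutral control wells and 100% = 4 µM acridine orange control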
Cardiac RTF inh: cardiac RTF calcium desensitization. inhibition, % at 7.15 µM. hit rate 0.12% among 340,000. AID 493244. IANBD-labeled cardiac RTF, Ca2+ fluorescence. P19429+P45379;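 active = inhibition above the mean inhibition of all tested compounds plus 3 SD, cut at about 17% in these data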;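 also: assay run at fixed EC70 calcium of 1.6 mM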
EBV gp42 inh: blocks Epstein-Barr virus glycoprotein 42 binding; Q1HVG2; inhibition, % (tested at 21.74 µM); hit rate 0.42% among 220,000; Fluorescence polarization binding assay, mP read-out; in the data active = inhibition above about 50%
Target sequence (Q1HVG2 whole entry, looked up): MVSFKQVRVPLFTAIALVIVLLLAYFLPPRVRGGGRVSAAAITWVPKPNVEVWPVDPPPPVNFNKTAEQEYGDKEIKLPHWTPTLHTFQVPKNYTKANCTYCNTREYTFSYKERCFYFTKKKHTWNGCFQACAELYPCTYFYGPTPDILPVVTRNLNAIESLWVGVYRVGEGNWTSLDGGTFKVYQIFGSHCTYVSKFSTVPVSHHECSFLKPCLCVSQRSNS
E coli Lon conf: confirmation of E. coli Lon protease inhibitors; shares compounds with eLon inh; purified E. coli Lon, fluorescence polarization; inhibition, % at 7.94 µM; hit rate 31% among 1,400; AID 602230; in the data active = inhibition above about 16%;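 also: 0% = enzyme with probe and DMSO and 100% = no enzyme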
* hit, by the source's call; · = not tested or not shown; + = active, no number.

SMILES | cardiac RTF act | eLon inh | Keap1 Nrf2 FP | C-LANA FP | Cardiac RTF inh | EBV gp42 inh | E coli Lon conf
CN1c2ccccc2N(C)C1(C)c1ccccc1 | 5.1 | 38.3* | 5.3 | 10.5 | -16.0 | 2.7 | 2.7
CCOc1ccc(/C=C(\C#N)C(=O)Nc2cccnc2)cc1 | 2.4 | 1.4 | -4.4 | -3.1 | -15.2 | -2.2 | ·
CC1C2(C)OC(=N)C(C#N)(C(C)O2)C1(C#N)C#N (configuration not stated) | 17.1 | 21.9* | 7.9 | 29.7 | -13.1 | 11.0 | 35.5*
CCOC(=O)C1=C(COC(=O)c2ccccc2OC(F)F)NC(=O)NC1C (configuration not stated) | -1.2 | 13.6 | -4.4 | 1.1 | -32.5 | · | ·
CC(=O)c1c(Cl)nc2cccc3c2c1-c1ccccc1C3=O | 2.7 | 23.6* | -2.4 | 5.0 | -14.6 | · | 27.9*
COc1ccc(OC)c(/C=C2\NC(=O)NC2=O)c1 | -1.8 | 18.3 | 0.8 | -1.2 | -5.1 | · | ·
CC(NS(=O)(=O)c1ccccc1)C1CC2CCC1C2 (configuration not stated) | 3.4 | 22.7* | -2.3 | 0.3 | 2.5 | · | -1.7
COc1ccc(CC(=O)NCC(=O)N/N=C/c2ccc(C)o2)cc1 | -2.6 | -7.5 | -0.1 | 0.7 | -13.1 | -12.9 | ·
COc1cccc(/C=C/C(=O)c2ccc3c(c2)OCCO3)c1OC | -4.3 | 20.1* | 2.3 | 0.3 | 0.2 | · | 9.0
CN(Cc1ccccc1)C(=O)[C@@H]1CCCN1C(=O)[C@@H]1CCCN1C(=O)c1ccc(Cl)cc1 | · | 6.2 | · | · | · | · | ·
Cc1ccc(/C=C/C(=O)O)cc1S(=O)(=O)NCC1CCCO1 (configuration not stated) | 1.8 | -9.2 | -1.0 | -1.8 | 8.3 | -2.0 | ·
COc1cc(OC)cc(C(=O)N[C@H](C(=O)OCn2nnc3ccccc3c2=O)C(C)C)c1 | 0.9 | 15.8* | -7.2 | -0.5 | -3.5 | -6.7 | -7.7
CC1C(=O)N(Cc2cn(CCC3OCCCO3)nn2)CCS(=O)(=O)N1Cc1ccc(-c2ccc(Cl)cc2)cc1 (configuration not stated) | · | 13.3* | · | · | · | · | 24.5*
Cc1cc2cc(CNC(=O)c3cccs3)ccc2n1C | 5.7 | 26.8* | 0.1 | 0.0 | -21.2 | 19.3 | 13.7
CC(=O)Nc1c(NC(C)(C)C)c2ccccc2oc1=O | 3.1 | 0.2 | 4.3 | -1.5 | -0.3 | 4.7 | ·
Cc1ccc(C2C=C(c3ccccc3)Nc3ncnn32)cc1 (configuration not stated) | 0.3 | 9.3 | -1.1 | 4.7 | -15.0 | · | ·
O=C1c2ccccc2CCC12OC2c1ccncc1 (configuration not stated) | · | -2.1 | · | · | · | · | ·
CCOc1ccc(NC(=O)c2cccc(NC3=NC4CS(=O)(=O)CC4S3)c2)cc1 (configuration not stated) | 2.9 | -13.9 | -0.2 | -1.6 | -1.0 | · | ·
O=S(=O)(NCCN1CCOCC1)c1ccc(Cl)c(Cl)c1 | -2.5 | 16.4* | -7.7 | -0.4 | -3.1 | · | -1.4
CCCc1cc(=O)n2[nH]c(NC(=O)c3ccco3)nc2n1 | 5.4 | -1.4 | -3.5 | 1.2 | -2.0 | · | ·
CC(C)NS(=O)(=O)c1ccc(NCCCn2ccnc2)c([N+](=O)[O-])c1 | -4.9 | 6.3 | 0.3 | 1.5 | -3.0 | · | ·
CCCNC(=O)CN1C(=O)NC(c2ccccc2)(c2ccccc2)C1=O | 1.8 | -7.8 | 0.1 | -0.3 | -36.1 | · | ·
COc1ccc(Oc2nc(C)cc(C)c2S(=O)(=O)c2ccc(C)cc2)cc1 | 8.7 | 17.7* | -3.3 | -1.6 | 8.3 | 0.5 | -3.7
C1=C(c2ccc(-c3ccccc3)cc2)Nc2ncnn2C1c1ccco1 (configuration not stated) | 335.9* | + | 5.5 | 26.6 | -425.3 | 149.5* | 70.3*
CCOC(=O)C1CCN(C(=O)c2cccc(S(=O)(=O)N3CCCc4ccccc43)c2)CC1 | -7.9 | -3.2 | -2.7 | -1.0 | 12.1 | · | ·
SMILES | cardiac RTF act | eLon inh | Keap1 Nrf2 FP | C-LANA FP | Cardiac RTF inh | EBV gp42 inh | E coli Lon conf
C=CCN(C(=O)c1csnn1)C(C(=O)NC1CCCC1)c1ccc(OC)cc1 (configuration not stated) | -8.2 | 0.5 | 1.6 | -0.8 | 0.9 | · | ·
O=C(Nc1ccc(F)cc1)Nc1nnc(-c2ccncc2)s1 | 0.8 | -5.0 | 2.2 | -1.4 | -8.2 | 22.4 | ·
CC(C)n1c(S(=O)(=O)O)nc2ccccc21 | 10.2 | 14.1* | -6.0 | -1.4 | -6.8 | 9.7 | -0.7
O=C(Nc1ccccc1C(=O)N1CCN(Cc2ccccc2)CC1)c1ccc(F)cc1 | -0.8 | 22.3* | 0.8 | 1.0 | 4.7 | · | -0.8
CC(=O)Nc1c(O)c2cccc3c2n(c1=O)CCC3 | -0.3 | -2.4 | -1.6 | 0.4 | -4.0 | · | ·
O=C(O)CCCNc1cc(N2CCN(C(=O)c3ccco3)CC2)c2noc3c2c1C(=O)c1ccccc1-3 | 8.5 | 26.3* | -194.8 | -20.5 | -31.5 | · | 131.9*
Cc1nc(Nc2ccc(Cl)cc2)c(C#N)c(=O)[nH]1 | 1.0 | 19.1* | -3.2 | -0.8 | -6.0 | · | -0.1
COc1ccc(C(=O)N/N=C(\C)c2ccc3c(c2)C2C=CCC2C(c2ccccc2)N3)cc1 (configuration not stated) | 0.8 | 4.7 | -5.7 | -0.5 | 1.6 | -4.3 | ·
Cc1ccc(SCCC(=O)Nc2ccccc2C(=O)NC(C)C)cc1 | 0.4 | 69.0* | -2.3 | 0.3 | 7.2 | 3.6 | 14.6
O=c1c2cc([N+](=O)[O-])ccc2nc2n1CCCC2 | 0.0 | 18.9* | -1.2 | 0.3 | -5.4 | · | -6.3
CC(=O)Nc1cc(-c2ccccc2N(C)C)cn2c(-c3ccc(S(C)(=O)=O)cc3)cnc12 | · | + | · | · | · | · | 55.1*
O=[N+]([O-])c1cc(-c2ccc(/C=N/c3nc4ccccn4c3-c3ccco3)o2)ccc1Cl | -4.8 | 27.4* | 3.3 | 4.5 | -4.5 | 9.5 | 12.5
COc1ccc(N2C(=O)CS(=O)C(c3ccccc3)C2=O)cc1 (configuration not stated) | -2.6 | 24.2* | -43.6 | 0.2 | -2.3 | -15.9 | 30.6*
CC(=O)C1=C(O)C(=O)N(c2ccc(Br)cn2)C1c1ccc(F)cc1 (configuration not stated) | 0.2 | 28.1* | 6.8 | 8.4 | -5.3 | -11.5 | 1.2
O=C(c1ccccc1Cl)N(Cc1ccc(Cl)c(Cl)c1)N1C(=O)CCCC1=O | 6.9 | 17.8* | -0.9 | 0.9 | -3.2 | 12.0 | 5.1
Cc1cccc(N2C(=O)N3[C@H](c4ccc(Br)cc4)[C@@H]4C(=O)N(C(C)(C)C)C(=O)[C@@H]4[C@]3(C)C2=O)c1 | 7.7 | 3.9 | 0.6 | 1.0 | -6.5 | · | ·
Clc1ccc(NCc2cccnc2)cc1 | -0.2 | 11.7 | 2.2 | 0.5 | -1.9 | · | ·
COC(=O)c1cc(NC(=O)c2cccc(C(F)(F)F)c2)c(=O)oc1C | -1.4 | -4.2 | -4.7 | -0.1 | -0.6 | -1.6 | ·
CCOC(=O)C1(C)CCCCCN1C(=O)c1ccc(N(C)C)cc1 (configuration not stated) | · | 7.0 | · | · | · | · | ·
O=C(COC(=O)C1=Cc2ccccc2OC1)NCc1ccc(F)cc1 | 3.2 | 31.4* | -4.4 | 8.6 | -7.8 | · | 9.2
COc1cc(OC)cc(-c2c(-c3cccs3)c3cc(-c4ccc(C(N)=O)cc4)ccc3n2C)c1 | -0.8 | -3.0 | -1.9 | -1.0 | 8.0 | · | ·
COc1ccc(NS(=O)(=O)c2ccc(Cl)s2)cn1 | 12.4 | 18.5* | 5.4 | 14.8 | -6.6 | 56.8* | 35.4*
